Source: PubChem BioAssay AID651601 (Sanford-Burnham Center for Chemical Genomics, 2012)
Activity calls are given as the source filed them.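 How the source made its calls: active means CXCR6 mean IC50 below 15 µM, and neither CCR6 nor CXCR5 mean IC50 under five times that; inactive means the rest.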

Biological target: C-C chemokine receptor type 6 (Homo sapiens) (UniProt P51684)
Assay: antagonist selectivity across CCR6, CXCR5 and CXCR6 – cell-based, CHO-K1 PathHunter beta-arrestin, luminescence, selectivity assay for CXCR6 antagonist project, profiling panel (AID 651601)
Conditions: antagonist mode, mean of runs

Sequence of C-C chemokine receptor type 6 (Homo sapiens) (P51684 whole entry, looked up): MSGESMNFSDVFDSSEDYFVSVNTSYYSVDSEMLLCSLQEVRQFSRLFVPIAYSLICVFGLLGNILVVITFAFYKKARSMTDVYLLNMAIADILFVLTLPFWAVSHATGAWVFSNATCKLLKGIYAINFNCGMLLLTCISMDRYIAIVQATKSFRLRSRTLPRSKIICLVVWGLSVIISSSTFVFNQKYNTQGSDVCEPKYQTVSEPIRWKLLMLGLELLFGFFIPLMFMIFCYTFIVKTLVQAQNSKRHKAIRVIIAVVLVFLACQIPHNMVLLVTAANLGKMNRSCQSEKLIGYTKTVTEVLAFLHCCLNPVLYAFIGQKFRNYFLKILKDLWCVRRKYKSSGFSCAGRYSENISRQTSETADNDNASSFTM

**Q.** Which outcome does the source give for `COc1cc(C(=O)NC2CC3CCCC(C2)N3CC(=O)Nc2ccccc2)cc(OC)c1OC` (stereo unspecified) here?
**A.** inactive

**Q.** Which outcome does the source give for `CN(C)c1ccc(NC(=O)CN2C3CCCC2CC(NC(=O)c2ccccc2)C3)cc1` (stereo unspecified) here?
**A.** inactive

**Q.** For `O=C(CN1C2CCCC1CC(NC(=O)c1ccccc1)C2)Nc1ccccc1` (stereo unspecified), which outcome is on record?
**A.** inactive

**Q.** Which outcome does the source give for `COc1cccc(C(=O)NC2CC3CCCC(C2)N3CC(=O)Nc2ccc(N(C)C)cc2)c1` (stereo unspecified) here?
**A.** inactive

**Q.** How did the outcome turn out when `COc1cccc(C(=O)NC2CC3CCCC(C2)N3CC(=O)Nc2ccccc2C(F)(F)F)c1` (stereo unspecified) was run?
**A.** inactive

**Q.** How did the outcome turn out when `O=C(CN1C2CCCC1CC(NC(=O)c1ccccc1)C2)Nc1ccccc1C(F)(F)F` (stereo unspecified) was run?
**A.** inactive
